Screening data from PubChem BioAssay.
The list is not random: actives were taken first. Their share in the collection is about 3%.
Shn3 inh set2: reduces Shn3 3'UTR luciferase signal in osteoblasts. 0.52% of 360,000 active. AID 588674. Clone20 osteoblast Shn3 3'UTR firefly luciferase, 24 h. inhibition, % at 12.5 µM;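 active means mean inhibition of at least 75% with every replicate also reaching 75%; inconclusive means mean inhibition at least 75% but some replicate below; inactive means mean inhibition below 75%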;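 further: 0% = median of neutral control wells and 100% = pilot-screen positive control compound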
Peg3 promoter: reduces Peg3 promoter-driven luciferase expression in HeLa. AID 588405. 1.7% of 360,000 active. HeLa PEG-Prom luciferase reporter, luminescence, overnight. inhibition, % at 20 µM;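 active means inhibition of at least 50% at 20 µM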
EWS-Fli block: blocks EWS/Fli oncoprotein-driven transcription; A673 NR0B1-luciferase reporter, viability-normalised; inhibition, % at 12.6 µM; 0.67% of 350,000 active; AID 651661;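 active means mean inhibition of at least 50% after viability correction, with every replicate also passing that limit; inconclusive means mean reaches 50% but only one of two replicates passes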;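 further: firefly luciferase signal divided by Alamar Blue viability fluorescence both relative to DMSO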
ABHD5-PLIN5 inh: blocks binding of human ABHD5 to perilipin-5; Split G. princeps luciferase complementation, luminescence, 4 h; inhibition, % at 4 µM; 0.78% of 360,000 active; AID 602281;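 active means inhibition above the mean inhibition across every tested compound plus 3 SD, cut at about 22% in these data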;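 further: 0% = DMSO only wells and the 100% control is not disclosed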
Target sequence (Q00G26 whole entry, looked up): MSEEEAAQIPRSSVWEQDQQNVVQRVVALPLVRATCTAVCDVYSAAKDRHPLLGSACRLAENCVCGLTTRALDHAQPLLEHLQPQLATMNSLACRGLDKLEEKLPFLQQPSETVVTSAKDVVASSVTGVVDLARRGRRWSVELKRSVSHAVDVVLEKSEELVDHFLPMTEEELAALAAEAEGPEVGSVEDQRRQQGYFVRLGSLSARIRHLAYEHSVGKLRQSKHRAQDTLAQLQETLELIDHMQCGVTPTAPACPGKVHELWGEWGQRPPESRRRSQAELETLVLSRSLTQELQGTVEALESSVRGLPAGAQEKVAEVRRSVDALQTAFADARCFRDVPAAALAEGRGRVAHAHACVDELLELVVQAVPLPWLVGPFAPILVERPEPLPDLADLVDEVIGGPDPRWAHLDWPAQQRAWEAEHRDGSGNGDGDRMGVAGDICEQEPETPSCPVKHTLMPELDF
Target sequence (Q8WTS1 whole entry, looked up): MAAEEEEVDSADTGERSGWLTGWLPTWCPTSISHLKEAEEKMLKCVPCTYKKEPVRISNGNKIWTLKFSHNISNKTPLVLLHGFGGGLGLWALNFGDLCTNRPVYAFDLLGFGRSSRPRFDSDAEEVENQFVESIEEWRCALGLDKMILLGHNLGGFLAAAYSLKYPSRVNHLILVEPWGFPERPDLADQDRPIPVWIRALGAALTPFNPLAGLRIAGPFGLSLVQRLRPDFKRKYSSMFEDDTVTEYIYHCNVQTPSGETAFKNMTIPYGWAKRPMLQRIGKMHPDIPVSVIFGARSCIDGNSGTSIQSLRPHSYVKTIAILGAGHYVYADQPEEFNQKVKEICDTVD
MITF TRPM1 inh: inhibitors of MITF-driven TRPM1 promoter in melanoma cells | SK-MEL-5 TRPM1 promoter luciferase, 24 h | inhibition, % at 12.5 µM | 0.83% of 330,000 active;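 active means mean inhibition across replicates of 60% or more, whatever share of single replicates reaches that level; inconclusive means some that reach 60%, reason not given; inactive means mean inhibition across replicates below 60%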
PAX8 inh HTS: lowers PAX8-driven luciferase in RMG-I cells. RMG-I TPO-luciferase reporter, SteadyGlo, 24 h. inhibition, % at 12.6 µM. 1.2% of 360,000 active;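 active means mean replicate inhibition at least 60% with every replicate also reaching 60%; inconclusive means only one of the two criteria is met; inactive means mean below 60% and not all replicates reaching 60%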;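 further: luciferase light reporting Pax8 driven TPO promoter activity; plate controls were median of neutral control wells for no effect and mitoxantrone controls for full effect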
* marks the source's active call; other numbers are inactive results; ? = inconclusive; · = not tested or not shown.

SMILES	Shn3 inh set2	Peg3 promoter	EWS-Fli block	ABHD5-PLIN5 inh	MITF TRPM1 inh	PAX8 inh HTS
C[C@@H]1CCCCO[C@@H](CN(C)C)[C@H](C)CN([C@H](C)CO)C(=O)c2cc(NC(=O)Nc3ccc(C(F)(F)F)cc3)ccc2O1	·	·	6	·	·	63*
O=C1N(c2ccccc2C(F)(F)F)O[C@@]1(c1ccccc1)C1CCCC1	-10	70*	-2	-8	4	43
O=C(Nc1ccc2c(c1)OCO2)N[C@@H]1CC[C@@H](CCNC(=O)C2CCCC2)O[C@@H]1CO	·	·	-1	·	·	-3
CC[C@H](C)Cc1cn([C@@H](CCCCNC(=O)OC(C)(C)C)C(=O)NCCCCCCCCCCC(=O)N2CCN(C(=O)OC(C)(C)C)CC2)nn1	69	26	23	6	68*	27
C[C@H](CO)N1C[C@H](C)[C@@H](CN(C)C(=O)Nc2ccc3c(c2)OCO3)Oc2ccc(NS(=O)(=O)c3ccc(F)cc3)cc2CC1=O	·	·	-3	·	·	7
O=C(COc1ccc(Cl)cc1)N(Cc1ccccc1)c1nc(-c2ccccc2)cs1	-17	55*	·	-2	1	·
C[C@@H]1CN([C@H](C)CO)C(=O)c2cc(NS(=O)(=O)c3ccc(F)cc3)ccc2O[C@H]1CN(C)Cc1ccc(C(=O)Nc2ccccc2N)cc1	·	·	-4	·	·	13
CCOC(=O)c1sc(NC(=O)CSc2nnc(C(C)C)n2CC)nc1C	26	52*	·	-3	2	12
CN(C)c1nc(N)c([N+](=O)[O-])c(NCc2ccccc2)n1	-12	-6	-5	-5	-5	68*
O=C(NNC(=O)C12CC3CC(CC(C3)C1)C2)c1cnccn1	15	16	·	1	1	-10
O=C(NC(Nc1nc2ccc([N+](=O)[O-])cc2s1)(C(F)(F)F)C(F)(F)F)c1ccccc1Cl	90*	65*	33	0	75*	101*
O=C(c1ccccn1)N1C[C@H]2[C@@H](c3ccccc31)[C@@H](CO)N2C(=O)Cc1ccccc1	·	·	-2	·	·	15
Cc1c(C(=O)OC2CCCC2)[nH]c2c1C(=O)CC(c1ccco1)C2 (stereo not given)	90*	-26	28	10	25	76*
C[C@H]1CCCCO[C@@H](CN(C)C(=O)Nc2ccc3c(c2)OCO3)[C@@H](C)CN([C@@H](C)CO)C(=O)c2cc(NS(C)(=O)=O)ccc2O1	·	·	-6	·	·	·
C[C@H](CO)N1C[C@H](C)[C@@H](CN(C)Cc2ccc(-c3ccccc3)cc2)Oc2ccc(NC(=O)C3CCCCC3)cc2CC1=O	·	·	18	·	·	11
C[C@H](CO)N1C[C@H](C)[C@H](CN(C)Cc2ccccc2)OCCCC[C@H](C)Oc2ccc(NC(=O)Nc3ccc(C(F)(F)F)cc3)cc2C1=O	·	·	-3	·	·	115*
CCN1/C(=C/c2cc[n+](CCCS(=O)(=O)[O-])c3ccccc23)Sc2ccccc21	5	16	-12	5	4	8
CCN(CC)S(=O)(=O)c1ccc(N2CCOCC2)c(NC(=O)c2nn(C(C)C)c(=O)c3ccccc23)c1	86*	42	9	-4	·	10
COc1ccc(-c2cc(-c3nc4ccccn4c3NCc3ccccc3)ccc2OC)cc1	97*	100*	76*	0	85*	102*
O=C(Nc1ccc(N2CCCCC2)cc1)c1ccc([N+](=O)[O-])o1	71	106*	-1	-14	52	16
CC1(C(=O)N/N=C/c2ccc([N+](=O)[O-])o2)CC1(Br)Br (stereo not given)	-13	10	15	-3	74*	9
CCOC(=O)c1ccc(Nc2sc(C(=O)c3cccc([N+](=O)[O-])c3)c(N)c2C#N)cc1	-18	52*	0	-3	21	-8
COc1cccc(-c2nn(C)c3sc(C(=O)N4CCN(c5ccccn5)CC4)cc23)c1	73	57*	·	6	37	·
Cc1cc(C)cc(S(=O)(=O)c2cn(C)c3cc(N4CCN(C)CC4)c(F)cc3c2=O)c1	-6	100*	21	-5	51	10
CCCC(=O)NC(c1cccs1)c1cc(Cl)c2cccnc2c1O (stereo not given)	80	45	2	-4	45	50
SMILES	Shn3 inh set2	Peg3 promoter	EWS-Fli block	ABHD5-PLIN5 inh	MITF TRPM1 inh	PAX8 inh HTS
COc1ccc2nc3cc(Cl)ccc3c(Nc3cc(C(C)C)c(O)cc3C)c2c1	17	105*	4	9	10	-7
Cc1cc2nc(-c3ccc(SCc4ccc(C(=O)O)cc4)nc3)[nH]c2cc1C	-2	-134	-118	-6	-21	-69
C[C@@H]1CCCCO[C@H](CN(C)C(=O)Nc2ccc3c(c2)OCO3)[C@@H](C)CN([C@H](C)CO)C(=O)c2cc(NS(=O)(=O)c3cn(C)cn3)ccc2O1	·	·	-3	·	·	-9
CCOC(=O)C(C)(C)N(Cc1ccccc1C)S(=O)(=O)c1ccc(Cl)c([N+](=O)[O-])c1	10	100*	·	-8	8	9
Cc1nn(-c2ccccc2)c(N2CCCC2)c1/C=N/NC(=O)c1cc(-c2ccccn2)nc2ccccc12	15	57*	·	-2	8	35
COc1ccc(N)c2c1C(=O)c1ccccc1C2=O	-29	-115	·	6	-16	·
COCC(=O)Nc1ccc2c(c1)OC[C@H](C)N(C(=O)c1ccccc1)C[C@@H](C)[C@H](OC)CN(C)C2=O	·	·	-5	·	·	·
CCCC(=O)NC(c1ccc(N(C)C)cc1)c1c(O)ccc2ccccc12 (stereo not given)	-3	22	·	-2	4	9
ON=Cc1ccnc2ccccc12	15	7	-8	-1	·	-13
O=C(C[C@H]1CC[C@@H]2[C@H](COC[C@@H](O)CN2C(=O)Nc2ccc(Cl)c(Cl)c2)O1)NCc1ccc(Cl)cc1	·	·	-3	·	·	5
Cc1ccc2c(c1)c1c(n2CC(O)CNC2CCCCC2)CCCC1 (stereo not given)	14	102*	25	0	12	12
C[C@H](CO)N1C[C@H](C)[C@@H](CN(C)C(=O)Nc2ccc(F)cc2)OCc2ccccc2-c2ccccc2C1=O	·	·	1	·	·	-100
Cc1ccc([C@H]2C[C@H](O)[C@@H](n3cc(-c4ccc(F)cc4)nn3)CN2Cc2cccs2)cc1	33	43	53*	0	·	57
C[C@H](CO)N1C[C@H](C)[C@@H](CN(C)S(=O)(=O)c2ccc(Cl)cc2)Oc2c(NS(=O)(=O)c3ccccc3)cccc2C1=O	·	·	-2	·	·	-5
O=C(CCCc1ccccc1)Nc1nncs1	8	-9	·	-4	10	·
O=C(NCc1nc(-c2ccc(C(F)(F)F)cc2)no1)Nc1cc(Cl)cc(Cl)c1	57	52*	5	0	6	20
O=S(=O)(N[C@H]1CC[C@H](CCn2cc(-c3cccnc3)nn2)O[C@@H]1CO)c1ccc(F)cc1	·	·	1	·	·	-6
C[C@@H]1CN([C@H](C)CO)C(=O)Cc2cc(NC(=O)C3CCCCC3)ccc2O[C@@H]1CN(C)Cc1ccncc1	·	·	-1	·	·	·
Cn1nnnc1Sc1ncnc2scc(-c3ccccc3Cl)c12	-12	106*	17	3	44	91*
Cc1cc(C(=O)Nc2cccc(C(=O)O)c2)c(C)o1	-16	-49	·	-1	7	·
C[C@H]1CCCCO[C@@H](CN(C)Cc2ccc(C(F)(F)F)cc2)[C@@H](C)CN([C@@H](C)CO)C(=O)c2cc(NC(=O)Cc3ccccc3)ccc2O1	·	·	13	·	·	82*
